Assay outcomes (PubChem)
HCMV antiviral: inhibitors of human cytomegalovirus; HFF cells, HCMV-luciferase reporter, 72 h; stronger effect = lower value; activity change, negative = inhibition, % at 57.5 µM; 410,000 compounds, 4.5% hits; AID 1259415; in the data active = activity change below about -60%; inconclusive = no clear call, values can overlap the other calls; inactive = above about -39%
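Inhibition of viral replication was scored as loss of reporter luminescence in HFFs infected with HCMV-luciferase (MOI 1 PFU/cell) for 72 h; compounds tested at 2 doses, normalized to buffer and Salinomycin controls.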
FMDV antiviral: foot and mouth disease virus antiviral activity; FMDV antiviral cell-based qHTS; Potency, µM (top dose mostly 57.9 µM), without a hit: top-dose activity change, negative = inhibition, actives largely listed as inhibitors; 410,000 compounds, 1.2% hits; AID 1159524; calls by dose curve; tested in HEK293T cells; note: read-out not given here; potency is the fitted concentration of half-maximal effect; nearly all actives have a fitted effect of over 45% in size
Marburg entry inh: blocks Marburg virus binding to or entry into cells; Marburg virus pseudotyped entry inhibition, cell reporter; Potency, µM (top dose mostly 37.8 µM), without a hit: top-dose activity change, negative = inhibition, most hits filed as inhibitors; 300,000 compounds, 1.8% hits; AID 540276; calls by dose curve; tested in HEK293 cells; note: potency is the fitted concentration of half-maximal effect
LASV entry inh: blocks Lassa virus binding to or entry into cells | Potency, µM (titrated, usually from 37.9 µM), without a hit: at the top dose activity change, negative = inhibition, hits mostly inhibitors | AID 540256 | Lassa virus pseudotype entry inhibition, cell reporter | 300,000 compounds, 1.2% hits; calls by dose curve; tested in HEK293 cells; note: potency is the fitted concentration of half-maximal effect; nearly all actives have a fitted effect of over 50% in size
* = called active by the depositor; ? = inconclusive; . = no result given; [ ] = another dose, or the depositor's remark. In the library only some 6.2% were active in any assay of this set; here they are far more common. % is set by controls: 0 for no effect and ±100 for the full control effect.

SMILES	HCMV antiviral	FMDV antiviral	Marburg entry inh	LASV entry inh
O=C(NCC(=O)N(c1ccccc1F)C(C(=O)NCC1CCCO1)c1ccccc1)c1ccco1 (stereo unspecified)	1	14%	2%	1%
O=C(c1sc2ccccc2c1Cl)N1CCN(c2ncccn2)CC1	-63*	?	4%	8%
O=C(N/N=C\c1cccc(Cl)c1)c1n[nH]c2c1CCCC2	81	7%	?	?
COc1cc(C(=O)/C=C/c2cccnc2)ccc1O	12	?	?	?
COc1ccccc1OCC(=O)Nc1cc(NC(=O)COc2ccccc2OC)cc(C(=O)O)c1	57	50%	6%	2%
COc1ccc(CC(=O)Nc2cccc(-c3nnc(-c4cccc(C)c4)o3)c2)cc1OC	-17	40µM*	?	?
CC(=O)N1c2ccc(S(=O)(=O)NCCC(=O)NCCc3ccc(C)cc3)cc2CC1C (stereo unspecified)	0	-28%	.	.
CCCn1c(=O)c2c(nc3n2CCCN3CCc2ccccc2)n(C)c1=O	-62*	?	?	-23%
CNC(=S)Nc1ccc(-c2nc3ccc(C)cc3s2)cc1	88	-29%	?	?
Cc1cccc(C(=O)NNC(=O)c2ccccc2O)c1	106	61%	.	.
Cc1nn2cc(-c3cccc(Cl)c3)cnc2c1Cl	62	40%	4.5µM*	?
O=C(CNC(=O)C12CC3CC(CC(C3)C1)C2)N1CCN(S(=O)(=O)/C=C/c2ccccc2)CC1	-72*	40µM*	-17%	?
COc1ccc(/C=N/n2c(=O)[nH]c3c([nH]c4ccc(Br)cc43)c2=O)cc1CN1CCOCC1	71	-19%	-26%	20%
COc1ccc(C(=O)N(C)C2CCCCC2)cc1S(=O)(=O)N1CCOCC1	-14	-7%	.	.
C=CCn1c(Cc2ccccc2)nc2c(cnn2-c2ccccc2)c1=O	?	28µM*	?	?
CC1CC(C)(C)CC2(C1)NC(=O)N(CC(=O)N1CCN(S(=O)(=O)c3cccc(Cl)c3Cl)CC1)C2=O (stereo unspecified)	-24	-29%	.	.
O=C(N/N=C/c1ccc(Cl)c([N+](=O)[O-])c1)c1cc(-c2ccc3c4c(cccc24)CC3)n[nH]1	-74*	-26%	?	6.3µM*
COc1ccc(C/C(N)=N/n2cnnc2)cc1	?	.	5%	17%
Cc1ccc(S(=O)(=O)n2cnc3cc([N+](=O)[O-])ccc32)cc1C	-14	-12%	1%	2%
Cc1cccn2cc(COc3ccc(-c4ccccc4)cc3)nc12	-90*	5%	?	?
CC1=C(C(=O)Nc2ccccc2)C(c2ccc(C)cc2)N=C(Nc2nc3ccccc3o2)N1 (stereo unspecified)	-67*	-23%	?	?
NCCCCCCNS(=O)(=O)c1cccc2ccccc12	.	40%	.	.
COc1ccc(Br)cc1CN(C)CC(=O)Nc1c(Cl)cccc1Cl	-61*	-5%	-5%	-15%
CN1/C(=C\C(=S)NC(=O)c2cccc(Br)c2)C(C)(C)c2ccccc21	-96*	?	?	-1%
CN1CCN(CCCNC(=O)c2ccc(/C=C3\Sc4ccccc4N(Cc4ccc(F)cc4)C3=O)cc2)CC1	-67*	19%	.	.
SMILES	HCMV antiviral	FMDV antiviral	Marburg entry inh	LASV entry inh
O=C(Oc1ccc([N+](=O)[O-])cc1)c1cc(-c2ccccc2)nc2ccccc12	-7	20µM*	1%	5%
CC(Nc1oc(-c2ccc(COc3ccc(Cl)cc3)o2)nc1C#N)c1ccccc1 (stereo unspecified)	-74*	0%	-14%[46.1 µM]	-25%[46.1 µM]
CC1=NN(c2ccccc2)C(=O)/C1=C\C=C1/N(C)c2ccccc2C1(C)C	-38	-22%	11µM*	?
Cc1cc(C(=O)N/N=C/c2cc(Br)ccc2OC(=O)c2ccc(Br)cc2)n[nH]1	.	.	-5%	.
O=C(Cn1c(SCc2cccc(F)c2)nc2cccnc21)Nc1ccc(F)c(Cl)c1	-73*	-17%	.	0%[46.1 µM]
CCc1ccc(-c2cn(-c3nc(C)cc(C)n3)c(=N)o2)cc1	-101*	-23%	?	16µM*
O=C(c1cc2ccccc2oc1=O)N1CCOCC1	-35	62%	14%	4%
COc1cccc(C=Nc2ccccc2C#N)c1O	8	-13%	10%	4%
CN(CC1CCCO1)S(=O)(=O)c1ccc(C(=O)Nc2ccccc2F)cc1 (stereo unspecified)	-12	12%	0%	-22%
CCc1c(C#N)c(SCCC(=O)Nc2cccc(OC)c2)nc2c1C(=O)CC(C)(C)C2	-21	-22%	-26%	-29%
CCn1c2ccccc2c2cc(NC(=O)c3cc(OC)c(OC)c(OC)c3)ccc21	-88*	-9%	1.4µM*	?
COc1ccccc1NC(=O)CCn1nc(-c2ccccc2OC)c2c(C)cc(C)nc21	-21	-25%	0%[46.1 µM]	?
COc1ccc(C2=C3C(=O)OCC3Cc3ncn(Cc4ccccc4)c32)cc1 (stereo unspecified)	-76*	-16%	.	.
COc1ccc(NC(=O)COC(=O)c2cc(OC)c(OC)cc2NC(=O)c2ccco2)cc1OC	-66*	-8%	-5%	-15%
O=C(CCN1CCOCC1)NNC(=O)/C(=C/c1ccccc1)NC(=O)c1ccccc1	1	-10%	?	11µM*
CCOC(=O)c1c(NC(=O)CC)sc2c1CCN(Cc1ccccc1)C2	-1	-28%	.	.
COc1cc(NCCCC(C)N)c2ncccc2c1 (stereo unspecified)	-107*	-18%	3.5µM*	?
CC[n+]1c(/C=C/Nc2ccccc2)oc2ccccc21	?	-30%	?	?
CN(C)CCNc1nc(-c2ccccc2)nnc1C(F)(F)F	-4	0%	10%	6%
Cc1cc(C)cc(N(CCC(=O)O)S(=O)(=O)c2ccc(Cl)cc2)c1	-69*	-4%	-5%	7%
Clc1ccc(Nc2ncnc3ccc(Br)cc23)cc1	-83*	.	?	-23%
CC(C)C[C@H]1COc2cc(NCc3ccc(Cl)c(Cl)c3)ccc2S(=O)(=O)N1	-13	.	.	.
COc1ccc(C(=O)N/N=C\c2coc3ccc(Cl)cc3c2=O)cc1	-63*	?	.	.
Cc1c(OCC(=O)NC(Cc2ccc(Cl)cc2)C(=O)O)ccc2c3c(c(=O)oc12)CCCC3 (stereo unspecified)	-19	-17%	.	.
CC(C)CC(=O)NC(=S)Nc1ccc(N2CCN(C(=O)c3cccs3)CC2)cc1	-36	?	?	5.6µM*
SMILES	HCMV antiviral	FMDV antiviral	Marburg entry inh	LASV entry inh
COc1ccc(/C=C/C(=O)Nc2ccccc2C(=O)O)cc1	-3	-23%	1.6µM*	?
Cc1ccc2nc(C(Cl)(Cl)Cl)nc(N/N=C/c3ccc([N+](=O)[O-])cc3)c2c1	-28	22µM*	10%[46.1 µM]	25%
CC1(C(=O)NS(=O)(=O)c2ccccc2)CCN1C(=O)CC1CCCC1 (stereo unspecified)	9	-9%	.	.
CC(C)Cn1c(-c2ccc(Br)cc2)c[nH]c1=S	-37	0%	-1%[46.1 µM]	-24%[46.1 µM]
O=C(Nc1cccc(Cl)c1)Nc1ccc2c(c1)C(=O)OC2	?	5%	-4%	0%
CCOc1cc2[nH]c(=O)n(CCC(=O)N3CCN(c4ccccc4OC)CC3)c(=O)c2cc1OCC	2	-28%	1%	-7%
CC1=NN(c2ccccc2)C(=O)/C1=C\C=C\c1ccccc1	-98*	22µM*	?	?
CN(C)c1ccc(SC#N)cc1	-2	-26%	22%	-6%
